Pf Dd2 growth = inhibitors of Plasmodium falciparum Dd2 growth. P. falciparum Dd2 growth, SYBR Green, 72 h. Potency, µM (highest dose often 28.9 µM), for inactives: top-dose activity, negative = inhibition, most hits filed as inhibitors. hit rate 4.3% among 120,000; active means well fitted inhibition curve with a large enough effect;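 further: plate controls were DMSO vehicle for no effect and reference drug for full effect; nearly all actives have a fitted effect of over 65% in size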
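Infected erythrocytes (Dd2, 0.3% parasitemia, 2.5% hematocrit final) are added to compound in RPMI-1640/Albumax II medium, grown 72 h at 37C in low oxygen, then lysed with saponin/Triton-X containing SYBR Green and read by fluorescence.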
Active calls of the source: *; i = inactive; [ ] = remark or other dose. The sample as a whole holds a higher share of hits than the screen did. Potency means the concentration at half of the fitted maximal effect.

SMILES | Pf Dd2 growth
COc1cccc(-c2nc(N3CCOCC3)cc3c2CN(C)C3=O)c1 | i
CCc1ccc(NC(=O)N2CCc3c(c4ccccc4n3C)C2)cc1 | i
Cc1cc(=O)n(CC(=O)Nc2ccc(C)c(Cl)c2)c(N2CCOCC2)n1 | i
COC(=O)[C@@H]1Cc2c([nH]c3ccccc23)[C@H]2C[C@@H](NCCCn3ccnc3)C[C@@H](c3cccc(Cl)c3)N21 | 2.2µM*
CNC(=O)Nc1ccc(C2(C(=O)N3CCN(c4ccc(Cl)cc4)CC3)CCC2)cc1 | i
COc1ccc(C(=O)N2CCC3(CC2)COc2ccccc2C(=O)N3)cc1 | 2.2µM*
COc1cccc(C(=O)NC(c2ccc(Cl)cc2)c2cc(Cl)c3cccnc3c2O)c1 (centres undefined) | 3.2µM*
CCNC(=O)N(C1CC1)C1CCOC2(CCN(C(=O)Cc3cccc(F)c3)CC2)C1 (centres undefined) | -13%
COc1cccc(N2CC(NC(=O)C3CCCC3)CC2=O)c1 (centres undefined) | 44%
Cn1cccc1C(=O)N1CCCN(Cc2ccncc2)C(c2ccccc2)CC(=O)NCC1 (centres undefined) | 2.5µM*
CCNC(=O)C1C(c2ccc(NC(=O)c3cccc(Cl)c3)cc2)OC(=O)N1Cc1ccc(C)cc1 (centres undefined) | i
O=C(C1C2C(=O)N(C3CCCCCC3)C[C@@]23C=C[C@@H]1O3)N1C[C@@H]2[C@H](C1)[C@H]1CC[C@@H]2O1 (some centres undefined) | -5%
CCCCOc1c(CNC(C)c2ncccc2C)cccc1OC (centres undefined) | 5.6µM*
COCCCNC(=O)CCCN1C(=O)COc2ccc(C(=O)COc3ccc(OC)cc3)cc21 | -6%
O=C(Nc1nccs1)C1CC(=O)N(c2n[nH]c3cc(Br)ccc23)C1 (centres undefined) | -16%
O=C(CCNc1c(-c2ccc(F)cc2)nc2cnccn12)N1CCCCC1 | -18%
COc1cc2[nH]c(=O)n(Cc3ccc(C(=O)N4CCN(c5ccc(Cl)cc5)CC4)cc3)c(=O)c2cc1OC | -4%
CC(=O)Nc1cccc(OCc2nnc(C(=O)N3CCC[C@@H]3c3ccc(Br)cc3)n2Cc2ccccc2)c1 | -22%
CC1=C(C(=O)Nc2ccc(C)cc2C)C(c2cccs2)n2nc(SCc3cccc(C)c3)nc2N1 (centres undefined) | -7%
O=C1NCCN2CC3(CCN(C(=O)c4ccco4)CC3)CC12 (centres undefined) | 12%
CS(=O)(=O)N1CCC(C2CCN(Cc3ccsc3)C2)CC1 (centres undefined) | i
CCOC(=O)c1ccc(Nc2nc(N)c3cc(OC)c(OC)cc3n2)cc1 | 1.3µM*
CNC(=O)CCn1ncc2cc(OC3CCc4cccc(-c5cccc(F)c5)c43)ccc21 (centres undefined) | i
O=C(NCc1ccc2c(c1)OCO2)c1nc(-c2cccc(C(F)(F)F)c2)c2ccccn12 | i
CC1Oc2ccc(NC(=O)Cc3ccc(F)cc3)cc2CN(CC2CC2)C1=O (centres undefined) | i
SMILES | Pf Dd2 growth
COc1cc(C(=O)N2C[C@@H](C)[C@@](C)(O)C2)ccn1 | -9%
CCOC(=O)C1CCCN(C(=O)c2cnc3cc(C)nn3c2)C1 (centres undefined) | -2%[44.1 µM]
CCCNC(=O)N1CC[C@@H](CC(=O)O)[C@@H](CC2=NCCc3ccc(OC)cc32)C1 | -2%[44.1 µM]
Fc1ccc(-c2noc([C@@H]3CCCN3Cc3ccccc3)n2)nc1 | i
CS(=O)(=O)N1C[C@@H]2C[C@H]1C(=O)N(Cc1ccc(OC(F)(F)F)cc1)c1ccccc1O2 | -21%
CNC(=O)[C@@H](c1ccccc1)N1CCC[C@H]1C(=O)NC1CCOCC1 | -15%[44.1 µM]
CC1CCN(S(=O)(=O)c2ccc(C(=O)Nc3sc4c(c3C(N)=O)CC(C)(C)NC4(C)C)cc2)CC1 | i
O=C(C1CCOCC1)N1CCC(Oc2ccccc2)C1 (centres undefined) | 7%
COC(=O)[C@@H]1Cc2c([nH]c3ccccc23)[C@H]2C[C@H](NCc3cccs3)C[C@@H](c3ccccc3)N21 | 7.9µM*
COc1ccc(CCC(=O)NCc2ccc3c(c2)CCN3C(=O)c2ccccc2)cc1 | 6.3µM*
Cc1cc(=O)n(CC(=O)Nc2ccc(C)c(Cl)c2)c(N2CCC(C)CC2)n1 | -22%
O=C(c1ccc(N2CCC(NCC(c3ccccc3)c3ccccc3)CC2)cc1)N1CCCC(O)C1 (centres undefined) | 11µM*
COCCN1C(=O)[C@H]2CN(Cc3ccccc3)C[C@H]2C1=O | 99%
CCOC(=O)c1ccc(N2C(=O)c3[nH]nc(-c4ccc(C)cc4)c3C2c2cccc(F)c2)cc1 (centres undefined) | 5µM*
O=C(NC1CCCCCC1)c1ccc2c(c1)sc1nc(-c3ccc(F)cc3)cn12 | 6%
COc1ccc(C2N=C(N)Nc3nc4ccccc4n32)c(OC)c1OC (centres undefined) | -20%
O=Cc1cccc(N2CCN(C(=O)N3CCOCC3)CC2=O)c1 | 12%
CC(=O)N1CCC([C@@H]2CN(C3CCSCC3)C[C@H]2CO)CC1 | 1%
C=CCN1CC(C(=O)N2CCn3nc(Cc4ccccc4)cc3C2)CC1=O (centres undefined) | 0%
O=C(CN1C(=O)CC(c2ccccc2)=Nc2ccccc21)Nc1ccc(Br)cc1 | 10µM*
Cc1oc(C(O)c2ccccc2)nc1C(=O)Nc1ccncc1 (centres undefined) | -25%[44.1 µM]
O=C(Cn1ncc2c3ccccc3n(Cc3cccc(Cl)c3)c2c1=O)N1CCCCCC1 | 8.9µM*
CCOc1ccc(NC(=O)COc2cccc(-c3nnc4n3CCCC4)c2)cc1 | 2.8µM*
COc1ccccc1NC(=O)c1c(NC(=O)c2ccccc2Cl)sc2c1CCC2 | -14%
Cc1ccccc1CN1C(=O)c2ccccc2Sc2ccc(C(=O)O)cc21 | 13%
SMILES | Pf Dd2 growth
Cc1ccc(-n2cc(CN3CCN(C)C(CCO)C3)cn2)cc1 (centres undefined) | -22%
O=Cc1ccc(-c2ccc(F)cc2)cc1 | 18%[44.1 µM]
Cc1ccccc1CN1C(=O)c2ccccc2S(=O)c2ccc(C(=O)NCc3ccccc3)cc21 (centres undefined) | i
COC(=O)c1ccc2c(c1)N(Cc1ccc(Cl)cc1)C(=O)c1ccccc1S2 | 24%
O=Cc1cccc(-c2ccccc2F)c1 | 2%[76.6 µM]
CN(C)C(=O)CN1CCCc2nc(C3CC3)ncc2C1=O | 33%
COc1ccc(NC(=O)N2CCCC(c3nc(C4CCOCC4)no3)C2)cc1 (centres undefined) | 38%
CO[C@H]1[C@H](NC(=O)Cc2ccc3c(c2)OCO3)c2ccccc2C12CCNCC2 | -9%
O=C(Nc1cccc(F)c1)N1CCOc2ccc(CN3CCc4ccccc4C3)cc2C1 | 2µM*
CSc1ncc(C(=O)N2CCN(c3cc(C)ccc3C)CC2)c(C)n1 | 16%
CCOC(=O)N1CCN(Cc2cccc(OCC(O)CN3CCOCC3)c2)CC1 (centres undefined) | 1%
O=C(c1ccc2c(c1)N(Cc1cccc(Cl)c1)C(=O)c1ccccc1S2(=O)=O)N1CCCCCC1 | -29%
CC(C)CN1C(=O)c2ccccc2C(C(=O)NC(C)C)C12CCCC2 (centres undefined) | -13%
COc1cccc([S+](=O)([O-])N2CCC3(CC2)CC(=O)c2ccccc2O3)c1 | i
CCc1ncc(CN2CCCC23CCN(c2ccc(C(F)(F)F)cn2)CC3)cn1 | 7.9µM*
C[C@]1(CO)[C@H]2Cc3sc(NC(=O)C4CCC4)nc3[C@@H](CC(=O)N3CCOCC3)[C@]2(C)CC[C@H]1O | i

Screening data as filed in PubChem.
